# Test results reported in PubChem BioAssay AID2313 (Broad Institute, 2010).
# The campaign covered roughly 22,000 compounds. About 460 (2.1%) were called active. Not shown: some 2% with an inconclusive outcome. This is one part of a sample in which actives are shown more often than they occur. A number with no mark means an inactive call.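 The calls were made as follows: active = mean inhibition across valid replicates above about 65% (limit read from the data); inconclusive = mean under the limit, yet half or more replicates past it; inactive = the rest.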
# Test: Shh-driven Gli reporter inhibition – luminescence, Shh-LIGHT2 cells, Gli-luciferase, primary screen (AID 2313);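 also: pathway switched on by Shh-conditioned medium diluted 1 in 25 in low serum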
# Settings: 30 h, hits give high values
row,Structure (SMILES),inhibition
1,CC(C)NC(=O)Nc1ccc2c(c1)C(=O)N([C@@H](C)CO)C[C@@H](C)[C@H](CN(C)Cc1ccc(C(=O)O)cc1)O2,-19.8%
2,O=C(Oc1ccc(Cl)cc1)c1csc(C2COc3ccccc3O2)n1 (stereo not drawn),-8.84%
3,Cc1ccc(S(=O)(=O)Nc2cccc3c2O[C@@H](CN(C)S(=O)(=O)c2c(C)noc2C)[C@@H](C)CN([C@H](C)CO)C3=O)cc1,-7.42%
4,C[C@@H]1CCCCO[C@H](CN(C)C(=O)NC2CCCCC2)[C@@H](C)CN([C@H](C)CO)C(=O)c2cc(NC(=O)CCC(F)(F)F)ccc2O1,20.6%
5,C[C@H](CO)N1C[C@H](C)[C@H](CN(C)CC2CCCCC2)Oc2ccc(NC(=O)C3CCCCC3)cc2C1=O,21.2%
6,CC(C)(C)c1ccc(-c2[nH]nc(NC(=O)c3ccccc3Cl)c2Br)cc1,25.9%
7,Cc1ccc(S(=O)(=O)N(C)C[C@@H]2Oc3c(NC(=O)Nc4ccccc4)cccc3C(=O)N([C@H](C)CO)C[C@H]2C)cc1,-14.6%
8,COc1ccc(S(=O)(=O)Nc2ccc3c(c2)CC(=O)N([C@H](C)CO)C[C@@H](C)[C@@H](CN(C)S(=O)(=O)c2ccc(F)cc2)O3)cc1,-24.3%
9,O=c1c2ccccc2c(-c2ccccc2)nn1Cc1ccccc1,9.85%
10,C[C@H]1CN([C@@H](C)CO)C(=O)Cc2cc(NS(=O)(=O)c3cn(C)cn3)ccc2O[C@@H]1CN(C)C(=O)Nc1ccc2c(c1)OCO2,2.02%
11,COC(NC(=O)c1ccccc1)(C(F)(F)F)C(F)(F)F,-45.7%
12,C[C@@H]1CN([C@H](C)CO)C(=O)Cc2cc(NC(=O)Nc3ccccc3)ccc2O[C@H]1CN(C)Cc1ccc(Cl)c(Cl)c1,-42%
13,Cc1noc(C)c1S(=O)(=O)Nc1ccc2c(c1)CC(=O)N([C@H](C)CO)C[C@@H](C)[C@@H](CN(C)Cc1ccncc1)O2,48%
14,COc1ccc(NC(=O)Nc2ccc3c(c2)CC(=O)N([C@@H](C)CO)C[C@@H](C)[C@@H](CN(C)Cc2ccc(Cl)c(Cl)c2)O3)cc1,38.8%
15,CC(C)NC(=O)N(C)C[C@@H]1Oc2ccc(N(C)C)cc2C(=O)N([C@@H](C)CO)C[C@H]1C,-15.2%
16,Cc1ccc(S(=O)(=O)Nc2cccc3c2O[C@@H](CN(C)S(=O)(=O)c2ccc(C)cc2)[C@H](C)CN([C@@H](C)CO)C3=O)cc1,-18.7%
17,C[C@H]1CN([C@@H](C)CO)C(=O)Cc2cc(NS(=O)(=O)c3cccs3)ccc2O[C@H]1CN(C)Cc1ccncc1,-17.7%
18,C[C@@H]1CN([C@@H](C)CO)C(=O)c2cccc(NC(=O)c3cnccn3)c2O[C@H]1CN(C)S(=O)(=O)c1cccs1,36.2%
